Measurements taken from PubChem BioAssay (EPA / NIEHS).
Calls of active or inactive are those of the source. Rule for the calls: active = hit-call score of the fitted dose curve at least 0.9, where 1 is the maximum; inactive = score below 0.9.

read-out: Interleukin 6 Receptor (IL6R), IL6R (gene 3570); experiment: LTEA_HepaRG_IL6R: Life Technologies and Expression Analysis (LTEA) Assay for Interleukin 6 Receptor (IL6R) using HepaRG (AID 2283510); details: mRNA level, 48 h; actives raise or lower the signal;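 for AC50: TaqMan qRT-PCR signal normalized to ACTB GAPDH and POLR2A housekeeping genes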
Protocol: LTEA_HepaRG is a cell based, multiplexed-readout assay that uses HepaRG, a human liver cell line, with measurements taken at 48 hours after chemical dosing on a 96-well plate.LTEA_HepaRG_IL6R is one of 102 assay component(s) measured in the LTEA HepaRG cell culture assay. It is a marker of Inflammation.Data from the assay component LTEA_HepaRG_IL6R was analyzed into 1 endpoint. This assay endpoint, LTEA_HepaRG_IL6R, was analyzed with bidirectional fitting relative to DMSO as the negative control and baseline of activity. Using a type of inducible reporter, measures of mRNA induction for gain or loss-of-signal activity can be used to understand regulation of transcription factor activity. To generalize the intended target to other relatable targets, this assay endpoint is annotated to the cytokine receptor intended target family, where the subfamily is JAK-STAT cytokine receptor.
A total of 1060 chemcials from the ToxCast library were tested in eight-point concentration-response experiments. Cell culture and cytotoxicity assays were conducted at Thermo Fisher Scientific's Custom Services facility (Madison, WI). A single lot of human HepaRG cells (Thermo Fisher Scientific, Frederick, MD) was used for the cell culture experiments. 96-well format collagen type I coated plates of human HepaRG cells were prepared using established methods. Briefly, cryopreserved HepaRG cells were thawed, plated at a density of approximately 100,000 cells/well in HepaRG Thaw, Plate, and General Purpose media (HPRG770, Thermo Fisher Scientific), and incubated for 48 hours. 0.5% DMSO was selected as vehicle control to balance the requisite need of DMSO in HepaRG cultures to maintain differentiation (for example, baseline metabolism, proportions of hepatocytes vs. cholangiocytes), while enabling further hepatic receptor pathway activation (for example, PXR and CAR) in response to chemical exposure. 48 hours after plating, the culture medium was replaced with HepaRG Serum-Free Incudtion Media. Cells were exposed to each test chemical in duplicate and maintained in CO2 incubators for another 48 hours. Chemical plates were thawed to room temperature and 200x concentrations of treatment groups were prepared. 8-point conentration-reponse curves were made with the highest exposure at 100 uM, followed by half-log dilutions, all in 0.5% DMSO. Each test plate contained variouse controls, induction positive controls (1mM phenobarbital), cytotoxicity positive controls ([…] aflatoxin B1), vehicle controls (0.5% DMSO), and total lysis controls (0.5% DMSO). Cell morphology images were taken using an Essen IncuCyte FLR automated microscope, with six 96-well plates imaged in about 24 minutes. Images were captured and exported and JPEG files. Spent culture media was transfered to black-well plates for the LDH assay, and remaining media was sorted at -80 C for later use. Cells were treated with RLT buffer and frozen until shipped for gene expression analysis. Total RNA was isolated from the cell suspension in 75 uL of Buffer RLT (Qiagen, Germantown, MD 20874) by Quintiles/Expression Analysis (Durham, NC) using a custom isolation procedure. Total RNA from each plate well was transferred to a preamplification plate. Fluidigm's 96.96 Dynamic ArrayTM (Fluidigm, Amsterdam, the Netherlands) technology was used for gene expression analyses by quantitative reverse transcription polymerase chain reaction (qRT-PCR, performed by Quintiles/Expression Analysis, Durham, NC)89. Standard TaqManTM Assays (Applied Biosystems/ThermoFisher Scientific, Foster City, CA) were used to assess the expression of 93 genes selected based on their selectivity and sensitivity to important hepatic receptors known to be modulated by environmental chemicals; importance in human hepatocyte functionality; and hepatotoxicity. […]

SMILES | outcome | AC50
CCOP(=O)(NC(C)C)Oc1ccc(SC)c(C)c1 (stereo not given) | inactive | –
COP(=O)(NC(C)=O)SC (stereo not given) | inactive | –
COP(=O)(OC)SCn1c(=O)oc2cc(Cl)cnc21 | inactive | –
CNC(=O)ON=C(SC)C(=O)N(C)C | inactive | –
CSc1nc(NC(C)C)nc(NC(C)C)n1 | inactive | –
CC(=NC#N)N(C)Cc1ccc(Cl)nc1 | inactive | –
CCOP(=S)(OCC)SCCSCC | inactive | –
CCCSP(=O)(OCC)Oc1ccc(Br)cc1Cl (stereo not given) | inactive | –
CCOC(=O)CC(SP(=O)(OC)OC)C(=O)OCC (stereo not given) | inactive | –
CCCOc1nn(C(=O)NS(=O)(=O)c2ccccc2C(=O)OC)c(=O)n1C | inactive | –
COP(=O)(OC)C(O)C(Cl)(Cl)Cl (stereo not given) | inactive | –
O=C(O)c1cc(Oc2ccc(C(F)(F)F)cc2Cl)ccc1[N+](=O)[O-] | inactive | –
CC(C)N(C(=O)SCC(Cl)=C(Cl)Cl)C(C)C | inactive | –
CCOP(=S)(OCC)Oc1ccc2c(C)c(Cl)c(=O)oc2c1 | inactive | –
C[N+]1(C)CCCCC1 | inactive | –
CCOC(=O)COc1cc(-c2nn(C)c(OC(F)F)c2Cl)c(F)cc1Cl | inactive | –
CCOP(=O)(OCC)Oc1cc(C)nc(C(C)C)n1 | inactive | –
Cc1cc(C2CC2)nc(Nc2ccccc2)n1 | – | 50 µM (active)
CCC(=O)Nc1ccc(Cl)c(Cl)c1 | inactive | –
O=c1ccc(=O)[nH][nH]1 | inactive | –

SMILES | outcome | AC50
CC1(C(=O)Nc2ccc(O)c(Cl)c2Cl)CCCCC1 | inactive | –
CC[C@H](C)[C@H]1O[C@]2(C=C[C@@H]1C)C[C@@H]1C[C@@H](C/C=C(\C)[C@@H](O[C@H]3C[C@H](OC)[C@@H](O[C@H]4C[C@H](OC)[C@@H](NC)[C@H](C)O4)[C@H](C)O3)[C@@H](C)/C=C/C=C3\CO[C@@H]4[C@H](O)C(C)=C[C@@H](C(=O)O1)[C@]34O)O2 | – | 22.6 µM (active)
O=[N+]([O-])c1cc(C(F)(F)F)c(Cl)c([N+](=O)[O-])c1Nc1ncc(C(F)(F)F)cc1Cl | – | 50 µM (active)
CSC1=N[C@@](C)(c2ccccc2)C(=O)N1Nc1ccccc1 | – | 16.5 µM (active)
Nc1nc(N)nc(NC2CC2)n1 | inactive | –
CSc1nnc(C(C)(C)C)c(=O)n1N | inactive | –
CCc1cccc(CC)c1N(COC)C(=O)CCl | inactive | –
CCNc1nc(Cl)nc(NC(C)(C)C#N)n1 | inactive | –
CN1COCN(Cc2cnc(Cl)s2)C1=N[N+](=O)[O-] | inactive | –
CCOP(=O)(SC(C)CC)N1CCSC1=O (stereo not given) | inactive | –
CON=C(C(=O)OC)c1ccccc1CON=C(C)c1cccc(C(F)(F)F)c1 | inactive | –
CCCSP(=O)(OCC)SCCC | inactive | –
CNc1cnn(-c2cccc(C(F)(F)F)c2)c(=O)c1Cl | inactive | –
CC(Oc1cccc(Cl)c1)C(=O)O (stereo not given) | inactive | –
COc1cccc(C(=O)NN(C(=O)c2cc(C)cc(C)c2)C(C)(C)C)c1C | inactive | –
Cc1nn(-c2cc(NS(C)(=O)=O)c(Cl)cc2Cl)c(=O)n1C(F)F | inactive | –
CCc1cccc(C)c1N(C(=O)CCl)C(C)COC (stereo not given) | inactive | –
COc1cc(OC)nc(Sc2cccc(Cl)c2C(=O)O)n1 | inactive | –
CCCCSP(=O)(SCCCC)SCCCC | inactive | –
CCOP(=S)(OCC)Oc1cc(C)nc(C(C)C)n1 | inactive | –
